A selection follows.
aSyn UTR act – Activators via SNCA 5'UTR binding, MLPCN; alpha-synuclein 5'UTR reporter, activators screen; activity score, % (tested at 7.5 µM), hits read low; hit rate 7.1% among 300,000; AID 1814; in the data active means activity score below about -60%
* hit, by the source's call.

SMILES | aSyn UTR act
CCn1c(C)nc2cc(C(=O)NNC(=S)Nc3ccc(F)cc3)ccc21 | -126*
CCCCOc1ccc(N=Nc2ccc(N)nc2N)cn1 | -300*
COCC(=O)Nc1nc(-c2ccc([N+](=O)[O-])cc2)cs1 | -70*
CC(C)OC(=O)CSc1nc(N)c(C#N)cc1C#N | -118*
Cc1nn(-c2ccc(Cl)c(Cl)c2)c(=O)c2ccccc12 | -64*
Cc1cccc(C(=O)Nc2nnc(SCC(=O)NC3CC3)s2)c1 | -66*
O=C(Nc1ccc2c(c1)OCCO2)c1ccc(Cl)c([N+](=O)[O-])c1 | -105*
O=C(/C=C(/c1ccc(Cl)cc1)n1cncn1)c1ccccc1 | -62*
CCN(CC)Cc1ccc(NC(=O)c2sc3cc(Cl)ccc3c2Cl)cc1 | 104
COc1cc(NC(=O)CC(C)C)ccc1NC(=O)c1ccco1 | -119*
Cc1ccccc1/C=C/c1nc2ccccc2c(=O)[nH]1 | -324*
Cc1ccc(O)c(-c2cc(C(=O)Nc3cccnc3)[nH]n2)c1 | -166*
CCN(C)c1ccc(/C=N\n2nnnc2N)cc1 | -115*
O=C(N/C=C/c1ccccc1)c1ccccc1 | -135*
CCn1c(SCC(=O)Nc2ccc(-c3nc4ccc(C)cc4s3)cc2)nnc1-c1ccccc1 | -175*
Oc1[nH]c2ccccc2c1C=Nc1ccc2c(c1)OCO2 | -285*
CCc1nc2ccc(C(=O)NCCc3ccc(OC)cc3)cc2nc1CC | -138*
O=C(/C=C/c1cccs1)NC(=S)NNC(=O)c1ccccc1O | 103
CCc1ccc(NC(=O)C2(C)Cc3ccccc3C(=O)O2)cc1 (stereo unspecified) | -142*
CC1=C/C(=C\C=C(C#N)C#N)N(C)c2ccccc21 | -102*
CCCCC(=O)NC(c1ccc(N(C)C)cc1)c1ccc2cccnc2c1O (stereo unspecified) | 62
COC(=O)CSc1nc(-c2cccs2)ccc1C#N | -305*
COC(=O)c1ccccc1SC(CC(=O)c1ccccc1)c1ccc(F)cc1 (stereo unspecified) | -68*
O=C(COc1ncnc2ccccc12)c1ccc2c(c1)OCCO2 | -88*
C=CCNc1oc(-c2ccc(OC)cc2)nc1C#N | -135*
SMILES | aSyn UTR act
O=C(NC(=S)Nc1ccc(O)cc1)c1cncc(Br)c1 | -71*
COc1ccc(NC(=O)c2ccc3c(c2)OCCO3)cc1OC | -104*
O=C(Nc1ccc(CN2CCOCC2)cc1)c1cc2ccccc2o1 | -71*
O=C(CNc1ccccc1OC(F)F)N1CCc2ccccc21 | -289*
Cc1ncsc1C(=O)Nc1nc2c(s1)CCCC2 | -159*
Cc1ccc2[nH]c3c(NCc4ccccc4)ncnc3c2c1 | -95*
O=C1S/C(=C\C=C\c2ccco2)C(=O)N1c1ccccc1 | -217*
N#CC1=C(N)OC2=C(CCc3ccccc32)C1c1ccccc1 (stereo unspecified) | 70
c1coc(CNc2nc(-c3cccs3)cs2)c1 | 107
Cc1cccc(OCC(=O)O/N=C(\N)c2ccccn2)c1 | -116*
COc1ccc(/C=N/NC(=O)CCn2cnc(-c3ccccc3)c2-c2ccccc2)cc1 | 56
COc1ccc(-c2csc3nc(-c4ccccc4F)oc(=O)c23)cc1 | -101*
CCOC(=O)c1sc(-c2ccc(OC)cc2)cc1NC(C)=O | -73*
O=c1oc2cc(OCc3c(F)cccc3Cl)ccc2cc1-c1ccccn1 | -107*
Cc1ccc(-n2ncc3c(NCc4cccnc4)ncnc32)cc1C | -90*
CCOC(=O)c1ccc(NCc2nc3ccccc3n2C)cc1 | -172*
CCN(CC)C(=N)/C(C#N)=N/Nc1ccc(C)cc1 | -136*
Clc1ccc(CSc2snnc2-c2ccccc2)c(Cl)c1 | -121*
COc1ccc(OCc2ccc(C(=O)O)cc2)cc1 | -111*
COc1cc(/C=C(/C#N)C(=O)Nc2ccccc2)c(Br)cc1OCc1ccc(C(=O)O)cc1 | -67*
Cc1c(NC(=O)c2ccc(-c3ccccc3)cc2)cccc1C(=O)O | -85*
COc1ccc(NC(=O)c2c(NC(=O)CCC(=O)O)sc(-c3ccccc3)c2C)cc1 | -76*
Oc1ccc(-c2cnc3ccccc3n2)cc1 | -72*
CCSc1n[nH]c(=S)s1 | -89*
NC(=O)C1CCCN(C(=S)Nc2cccc3ccccc23)C1 (stereo unspecified) | -90*
SMILES | aSyn UTR act
Cc1ccc(C(=O)NCCc2c[nH]c3ccccc23)s1 | -178*
O=C(Nc1nccs1)c1ccccc1N=Cc1ccccc1 | -84*
O=C(c1cnn(-c2cccc(F)c2)c1)c1ccccc1O | -194*
O=C(NC(=S)Nc1ccccc1F)c1ccc(Br)o1 | -66*
CSc1ccc(C2NC(=O)c3ccccc3N2)cc1 (stereo unspecified) | -126*
CC(C)N1CC(O)=C(c2nc3ccccc3[nH]2)C1=N | -74*
CC(=O)Nc1nc(-c2ccc3ccccc3c2)cs1 | -143*
Cc1ccc(S(=O)(=O)/N=C2/C=C(C3C(=O)CC(C)(C)CC3=O)C(=O)c3ccccc32)cc1 | -180*
CCOc1ccc(C(=O)N2CCn3c2nc2ccccc23)cc1 | -69*
Cc1cc(C)nc(Nc2nc(=O)c3ccccc3s2)n1 | -134*
COCCOC(=O)c1[nH]c2c(c1C)C(=O)C(C(=O)OC)C(C)C2 (stereo unspecified) | -88*
CC(=O)N/N=C(/C)c1ccc(NC(=O)c2csc(C)c2C)cc1 | -113*
S=C(NCC1CCCO1)Nc1ccc(Cl)cc1Cl (stereo unspecified) | -87*
COC(=O)c1cc2c(=O)c3ccccc3oc2nc1C | -172*
CCN1CCN(c2ccc(NC(=O)c3ccc4c(c3)OCO4)cc2)CC1 | -123*
CCc1ccc(CNc2ccc3c(c2)ncn3CC)cc1 | -177*
Cc1oc(C(C)(C)C)cc1C(=O)Nc1ccc(C(=O)O)cc1 | -93*
CC/C(=N\NC(=O)c1csc(C)c1C)c1cccs1 | -182*
Cc1cc([N+](=O)[O-])ccc1NC(=O)c1cccc(NC(=O)C(C)C)c1 | -99*
Cc1cc(-c2ccccc2)nc(N/N=C/c2ccccc2)n1 | -110*
Cc1cccc(CSc2nnc(-c3ccco3)o2)c1 | -64*
CC(C)C(=O)Nc1nc2cc3c(cc2s1)OCO3 | -179*
CC(C)N(C(C)C)S(=O)(=O)c1ccc(N2CCc3ccccc3C2)nc1 | -150*
COc1ccc(-c2oc3ccc(N4CCOCC4)cc3c2C#CC2(O)CCCCC2)cc1 | -118*
CN(C)c1ccc(C2Nc3cccc4cccc(c34)N2)cc1 | -94*
SMILES | aSyn UTR act
O=c1/c(=C/c2ccc([N+](=O)[O-])cc2)sc2n1CCCN=2 | -173*
Clc1ccc(-c2cc(CSc3ccccc3)on2)cc1 | -181*
Brc1ccc(-c2nc(-c3ccccn3)no2)o1 | 80
CC(C)c1ccc(/C=N/N2CCCCC2)cc1 | -143*
Nc1ccc(O)c2c(=O)cc(-c3ccccc3Cl)oc12 | -100*
CCn1nc(C)c(/C=N/NC(=O)c2c[nH]c3ccccc23)c1C | -175*
COc1ccc(Cl)cc1NC(=O)c1cc(-c2ccccc2O)n[nH]1 | -118*
Clc1ccccc1-c1nc2ccccc2[nH]1 | -113*
CCC(C)c1ccc(NC(=O)c2[nH]c(C)c(C(C)=O)c2C)cc1 (stereo unspecified) | -149*
CC(C)c1ccc(N(C(=O)c2ccco2)C(C(=O)NC2CCCC2)c2ccncc2)cc1 (stereo unspecified) | -150*
Clc1ncnc2c1oc1ccccc12 | -62*
O=C(CN1CCCC1)Nc1nc(-c2ccc3c(c2)CCN3C(=O)c2ccccc2F)cs1 | -123*
CCC(=O)c1ccc(N2CCCCC2)c(F)c1 | -68*
O=C(Nc1cccc(Cl)c1Cl)c1ccc(-c2ccccc2)cc1 | -159*
COc1ccc(C2=NN3C(C2)c2ccccc2OC3c2cccs2)cc1 (stereo unspecified) | -190*
